PfHsp90 yeast 2: growth inhibition of yeast expressing Plasmodium Hsp90 | S. cerevisiae expressing PfHsp90, BacTiter-Glo ATP, 48 h; yeast lacking PDR1 and PDR3 efflux regulators | inhibition, % at 9.4 µM | actives 0.32% (n = 310,000) | AID 504621;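 active = every replicate shows inhibition above about 80%, whatever the replicate mean, limit read from the data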;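 note: 0% = DMSO neutral controls and 100% = 20 µM radicicol positive controls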
tim10-1 inh: inhibits growth of tim10-1 mutant yeast | S. cerevisiae tim10-1 ts strain growth, BacTiter-Glo, 24 h | inhibition, % at 20 µM | actives 2.2% (n = 330,000);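 active = inhibition of at least 40%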;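 note: mutant grown at 25 °C; 0% = DMSO wells with yeast and 100% = wells holding no yeast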
NLRP3 yeast inh: blocks the NALP3 inflammasome reconstituted in yeast; Yeast reconstituted NLRP3/ASC/caspase-1, beta-gal luminescence, 24 h; inhibition, % at 10 µM; actives 0.39% (n = 330,000); AID 2825;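 active = inhibition of 50% or more; inactive = inhibition below 50%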;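 note: plate controls were induced DMSO wells for no effect and uninduced yeast grown without galactose for full effect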
tim23-1 inh: growth inhibitors of tim23-1 mutant yeast; inhibition, % at 20 µM; S. cerevisiae tim23-1 growth, BacTiter-Glo luminescence, 24 h; actives 1.3% (n = 330,000);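 active = growth inhibition of the mutant yeast at or above 50%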;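 note: temperature-sensitive mutant grown at 25 °C; plate controls were DMSO-treated mutant yeast for no effect and medium wells lacking yeast for full effect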
TIM10 inh: TIM10 yeast growth inhibition; actives 1.4% (n = 330,000); S. cerevisiae TIM10 strain growth, BacTiter-Glo luminescence, 24 h; inhibition, % at 10 µM; AID 463195;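 active = inhibition of 40% or more at the single tested concentration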;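 note: wild-type TIM10 isogenic control strain grown at permissive 25 °C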
SKKanGAS inh: blocks kanamycin growth of S. pyogenes SKKanGAS strain; BacTiter-Glo, 6 h; inhibition, % at 7.5 µM; actives 1.3% (n = 300,000);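 active = mean replicate score, as percent of positive control median, at least 50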;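 note: strain carries kanamycin resistance gene driven by streptokinase promoter and grows in 40 µg/ml kanamycin; loss of luminescence reflects streptokinase promoter inhibition or plain growth inhibition; 0% = median of DMSO wells and 100% = positive control at its reference dose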
tim10-1 confirm: tim10-1 yeast growth inhibition, confirmed; actives 56% (n = 7,400); S. cerevisiae tim10-1 ts strain growth, BacTiter-Glo, 24 h; shares compounds with tim10-1 inh; inhibition, % at 20 µM;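 active = inhibition of yeast growth at or above a set limit in either of two repeat tests at 20 µM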;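 note: tim10-1 mutant grown at permissive 25 °C to find synthetic lethal compounds; 0% = DMSO yeast wells and 100% = medium wells without yeast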
* marks the source's active call; other numbers are inactive results. Shown are actives, neighbours in structure and some others; about 4.5% of the full set was active somewhere.

C=CCn1c(CCn2c3ccccc3c3ccccc32)n[nH]c1=S was read as PfHsp90 yeast 2 -1.1, tim10-1 inh 43.4*, NLRP3 yeast inh 11.8, tim23-1 inh 29.1, TIM10 inh 33.1, SKKanGAS inh 1.0 and tim10-1 confirm 36.5*.
`COc1ccc(OCCCC(=O)Nc2ccc(S(=O)(=O)N3CCOCC3)cc2)cc1` gave tim10-1 inh 28.8, NLRP3 yeast inh 13.6, tim23-1 inh 10.4 and TIM10 inh 6.0.
For CCCCn1c(=N)c(S(=O)(=O)c2ccc(Br)cc2)cc2c(=O)n3cccc(C)c3nc21 the results were PfHsp90 yeast 2 14.9, tim10-1 inh 44.2*, NLRP3 yeast inh 8.0, tim23-1 inh 27.4, TIM10 inh 3.0, SKKanGAS inh -6.0 and tim10-1 confirm -14.3.
Screening CCC(=O)NC(NC(=S)Nc1cccc2cccnc12)C(Cl)(Cl)Cl (centres undefined) returned PfHsp90 yeast 2 10.5, tim10-1 inh 24.4, NLRP3 yeast inh 5.9, tim23-1 inh 7.0, TIM10 inh -22.0 and SKKanGAS inh 1.3.
Screening Cc1c(-c2ccccc2)sc(Br)c1C(=O)N1CCOCC1 returned PfHsp90 yeast 2 -15.4, tim10-1 inh 47.8*, NLRP3 yeast inh 10.7, tim23-1 inh 40.6, TIM10 inh 13.9, SKKanGAS inh 3.5 and tim10-1 confirm 23.4.
For O=C(C1CC1)N1CCc2cc(S(=O)(=O)NCC3COc4ccccc4O3)ccc21 (centres undefined) the results were PfHsp90 yeast 2 -13.9, tim10-1 inh 45.7*, NLRP3 yeast inh -3.2, tim23-1 inh 26.6, TIM10 inh 31.6, SKKanGAS inh 5.2 and tim10-1 confirm 26.1.
Screening CCC1CCCCN1Cc1cc(OC)c(O)c([N+](=O)[O-])c1 (centres undefined) returned tim10-1 inh 43.2*, NLRP3 yeast inh -73.0, tim23-1 inh -0.9, TIM10 inh 3.7, SKKanGAS inh -2.7 and tim10-1 confirm 13.6.
`C/C(N)=C(/C#N)C(=O)CSc1nc2ccccc2c(=O)n1Cc1ccc(F)cc1` gave PfHsp90 yeast 2 20.2, tim10-1 inh -4.6, NLRP3 yeast inh 8.8, tim23-1 inh 36.8, TIM10 inh 16.0 and SKKanGAS inh 27.2.
Screening COCCN(CC(=O)Nc1ccccc1C(F)(F)F)C(=O)/C=C/c1ccc2ccccc2n1 returned PfHsp90 yeast 2 7.1, tim10-1 inh 2.4, NLRP3 yeast inh 3.4, tim23-1 inh 6.4 and TIM10 inh 12.2.
For Cc1ccc(CN(C)CC(=O)Nc2ccccc2C(=O)NC2CC2)o1 the results were PfHsp90 yeast 2 30.8, tim10-1 inh -1.5, NLRP3 yeast inh -2.7, tim23-1 inh -8.8 and TIM10 inh 0.7.
Screening COC(=O)C1CCN(C2CC(=O)N(c3cc(C)cc(C)c3)C2=O)CC1 (centres undefined) returned PfHsp90 yeast 2 105.3*, tim10-1 inh 40.5*, NLRP3 yeast inh 4.9, tim23-1 inh 29.9, TIM10 inh 7.2, SKKanGAS inh 7.6 and tim10-1 confirm 31.9*.
O=C(O)c1cc(S(=O)(=O)N2CCCCC2)ccc1N1CCCC1 was read as PfHsp90 yeast 2 -4.5, tim10-1 inh -13.6, NLRP3 yeast inh 17.6, tim23-1 inh 7.7 and TIM10 inh 10.6.
`Cn1c(SCc2ccccc2)nnc1-c1ccc2nonc2c1` gave PfHsp90 yeast 2 5.9, tim10-1 inh 8.3, NLRP3 yeast inh -2.0, tim23-1 inh 4.1, TIM10 inh -6.8 and SKKanGAS inh -2.0.
For O=C(Cn1cc([N+](=O)[O-])ccc1=O)N1CCCc2ccccc21 the results were tim10-1 inh -5.8, NLRP3 yeast inh 5.3, tim23-1 inh 5.4, TIM10 inh -6.7 and SKKanGAS inh -0.3.
Cc1ccc(-c2csc(N3CCN(c4cc5c(cc4Cl)nc(C)n5CCN4CCCCC4)CC3)n2)cc1 was read as tim10-1 inh 40.5*, NLRP3 yeast inh 19.4, tim23-1 inh 47.0, TIM10 inh 9.5, SKKanGAS inh 11.7 and tim10-1 confirm 10.7.
CCN(CC)c1cccc(OCC(=O)N2c3ccccc3CC2C)c1 (centres undefined) was read as PfHsp90 yeast 2 -12.6, tim10-1 inh 19.5, NLRP3 yeast inh 15.7, tim23-1 inh 34.0 and TIM10 inh 13.3.
c1ccc(-c2nnc3ccc(N4CCC5(CC4)OCCO5)nn23)cc1 was read as PfHsp90 yeast 2 6.3, tim10-1 inh 43.1*, NLRP3 yeast inh 3.0, tim23-1 inh 26.6, TIM10 inh 17.2, SKKanGAS inh 3.1 and tim10-1 confirm 22.6.
`O=C(NCc1ccc2c(c1)OCO2)c1ccccc1` gave PfHsp90 yeast 2 -25.6, tim10-1 inh 8.2, NLRP3 yeast inh 10.2, tim23-1 inh 9.5, TIM10 inh -6.0 and SKKanGAS inh 2.1.
Screening COc1ccc(-n2nc(C(=O)Nc3ccc(OC)c(OC)c3)c3c4ccccc4n(C)c3c2=O)cc1 returned PfHsp90 yeast 2 -84.5, tim10-1 inh 41.1*, NLRP3 yeast inh -4.8, tim23-1 inh 5.1, TIM10 inh 17.4, SKKanGAS inh 9.7 and tim10-1 confirm -1.2.
`CC(/C=C/c1cccc([N+](=O)[O-])c1)=N/NC(=O)c1cccnc1` gave PfHsp90 yeast 2 5.9, tim10-1 inh 40.2*, NLRP3 yeast inh 12.4, tim23-1 inh 25.9, TIM10 inh 9.6, SKKanGAS inh -8.3 and tim10-1 confirm 20.6.
Screening CC(C)COC(=O)NCC12C=CC(O1)C1C(=O)N(c3ccc(Cl)cc3)C(=O)C12 (centres undefined) returned tim10-1 inh 33.6, NLRP3 yeast inh 13.7, tim23-1 inh 18.0, TIM10 inh 13.9 and SKKanGAS inh 6.2.
`N#Cc1ccccc1NC(=O)C1SC(=Nc2ccccc2)C(C(=O)Nc2ccc(Cl)cc2)=C1N` (centres undefined) gave tim10-1 inh 43.4*, NLRP3 yeast inh 19.3, tim23-1 inh 25.9, TIM10 inh 30.2, SKKanGAS inh 40.0 and tim10-1 confirm 29.2.
Cc1ccc(S(=O)(=O)CCc2nnc(NC(=O)c3cnccn3)s2)cc1 was read as PfHsp90 yeast 2 -19.3, tim10-1 inh 24.8, NLRP3 yeast inh 13.6, tim23-1 inh 22.2, TIM10 inh 3.7 and SKKanGAS inh -1.8.
For CC(C)C[C@@H](CSc1ccc(Br)cc1)N1CCN(CC(C)C)CCC1=O the results were tim10-1 inh 40.2*, NLRP3 yeast inh 22.6, tim23-1 inh 4.2, TIM10 inh 0.1, SKKanGAS inh 4.6 and tim10-1 confirm 32.2*.
Screening COc1ccc(OC)c(C(=O)c2coc3ccc(OC(C)=O)cc23)c1 returned PfHsp90 yeast 2 -1.6, tim10-1 inh 37.9, NLRP3 yeast inh 20.2, tim23-1 inh 39.3, TIM10 inh 26.6 and SKKanGAS inh 1.9.
For CCc1cc2ccc(C)cc2nc1SCC(=O)N1CCN(C(=O)c2ccco2)CC1 the results were PfHsp90 yeast 2 -10.9, tim10-1 inh 42.0*, NLRP3 yeast inh 17.8, tim23-1 inh 38.3, TIM10 inh 4.8, SKKanGAS inh -6.8 and tim10-1 confirm 12.7.
O=C(OCn1ncc(Cl)c(Cl)c1=O)c1ccccc1Cl was read as PfHsp90 yeast 2 60.8 and SKKanGAS inh 12.5.

Compound activity from PubChem BioAssay.
